Measured values taken from PubChem BioAssay AID652017 (The Scripps Research Institute Molecular Screening Center, 2013).
The whole screen tested about 370,000 compounds, of which about 3,800 (1%) were called active. Cut-off read from the data, not from the text of the source: active = activation above about 7.8%; inactive = the rest. The full list was thinned out, with actives kept by preference.

experiment: SMARCA2 (BRM) function activators, primary screen, cell-based, luminescence, high throughput (AID 652017); settings: MG213 cells, MMTV-luciferase reporter, dexamethasone, overnight; at 9.1 µM; stronger effect = higher value;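 note: 0% = vehicle wells and 100% = reference activator wells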

SMILES	activation
CCOC(=O)Nc1ccc(S(=O)(=O)N(C)C(C)C)cc1	-0.48% (inactive)
COC(=O)Cc1ccc(OC(=O)C2CCN(S(=O)(=O)c3ccc(OC)c(OC)c3)CC2)cc1	-1.69% (inactive)
COC(=O)[C@]12C[C@H](CC(=O)NCCc3ccccc3OC)C(=O)N(Cc3ccco3)C1=C[C@H](C(C)C)O[C@@H]2C1CC1	-4.32% (inactive)
Cc1cc(Br)cn2c(Cc3ccccc3C(F)(F)F)c(-c3ccc(C#N)cc3)nc12	-1.52% (inactive)
CCOc1ccc(N(CC(=O)Nc2c(C)n(C)n(-c3ccccc3)c2=O)S(=O)(=O)c2ccc(Cl)s2)cc1	3.83% (inactive)
O=S(=O)(c1ccc(F)cc1)n1ccc(-c2cnc(-c3ccccc3)s2)n1	0.36% (inactive)
Cc1ccccc1NC(=O)c1cc(S(=O)(=O)N2CCOCC2)cs1	-0.28% (inactive)
Cc1ccc(-n2c(SCC(=O)Nc3ccc(S(=O)(=O)Nc4nccs4)cc3)nnc2-c2ccncc2)cc1	-0.03% (inactive)
CCCCNC(=O)C1CCC(CNS(=O)(=O)c2ccc(NC(C)=O)cc2)CC1 (centres undefined)	12.9% (active)
CCOC(=O)N1CCN(C(=O)C[C@H]2C[C@@]3(C(=O)OC)C(=C[C@H](C(C)(C)C)O[C@@H]3C)N(Cc3ccc(Cl)cc3Cl)C2=O)CC1	-4.25% (inactive)
Cc1nn(Cc2ccc(Cl)c(Cl)c2)c(C)c1NC(=O)c1cc(C2CC2)on1	-4.98% (inactive)
COc1ccc(-c2cc(C(F)(F)F)nc(S(C)(=O)=O)n2)cc1OC	-11.1% (inactive)
Cc1ccccc1NC(=O)COC(=O)c1ccc(Sc2ncn[nH]2)c([N+](=O)[O-])c1	-3.59% (inactive)
CC(=O)Nc1ccc(Nc2c3ccccc3nc3ccccc23)cc1	8.59% (active)
CN(C)c1nc(NN)nc(Nc2ccc(F)cc2)n1	-0.18% (inactive)
C=C(C)C1CC23C(=O)C4(C(=O)c5ccccc5)C[C@@]5(C)CCC(CC2C1(C)C)(C4=O)C35OC (some centres undefined)	-5.25% (inactive)
COCCOC1CCN(C(=O)c2ccc(OC)c(OC3CCN(C(C)C)CC3)c2)CC1	-1.95% (inactive)
O=C(Cn1c(=O)sc2ccccc21)Nc1ccc2c(c1)OCCO2	-0.22% (inactive)
O=C(c1cccc(C(F)(F)F)c1)N1CC[C@H]2[C@H](CCCN2Cc2cc(F)cc(F)c2)C1	-1.61% (inactive)
COc1ccc(-c2nc3n(c(=O)c2C#N)CCS3)c(OC)c1	-2.7% (inactive)

SMILES	activation
CCCCN(CC)C(=S)Nc1ccc2nc3n(c(=O)c2c1)CCCCC3	-4.18% (inactive)
CCC(C(=O)NC(C)(C)C)n1c(-c2ccccc2)nc2ccccc21 (centres undefined)	-0.72% (inactive)
CC1(C(=O)NS(=O)(=O)C2CC2)CCCN(C(=O)CSc2ccccc2)C1 (centres undefined)	10.6% (active)
Cc1cc(-c2nc(C)c(-c3nnc(SCC(=O)Nc4ccccc4)n3C)s2)no1	-1.01% (inactive)
O=C(CSc1nnc(COc2ccccc2)n1-c1ccc(Cl)cc1)Nc1ccc2c(c1)OCO2	-6.63% (inactive)
COc1ccc(CN2C/C(=C/c3ccccc3)N3C(=O)C[C@@H](c4ccccc4)N=C23)c(OC)c1	-4.07% (inactive)
Cc1ccc(NC(=O)c2cc3ccccc3o2)cc1	8.36% (active)
O=C1CC[C@@H](COc2ccc3[nH]cc(-c4ccccc4)c3c2-c2ccccc2)N1	-2.62% (inactive)
CC(=O)Nc1cc(-c2cccc(CO)c2)cn2c(-c3cccc(C(F)(F)F)c3)cnc12	-2.27% (inactive)
Cc1ccnc(-n2sc3ccccc3c2=O)n1	1.96% (inactive)
COc1ccc(/C=C/C(=O)Nc2ccc(C34CC5CC(CC(O)(C5)C3)C4)cc2)cc1OC	9.95% (active)
O=C(CCl)NC1CCCCN(Cc2cccc(C(F)(F)F)c2)C1=O (centres undefined)	-2.12% (inactive)
O=S(=O)(Cc1nnnn1-c1ccccc1)c1ccccc1	3.47% (inactive)
CCOC(=O)C(C)n1cnc2c(nnn2-c2cccc(OC)c2)c1=O (centres undefined)	9.14% (active)
Cc1ccc(S(=O)(=O)NC(C)C(=O)NCc2ccc(Cl)cc2)cc1 (centres undefined)	8.48% (active)
Cc1ccc(C(=O)C2CCN(CC(=O)NCCC(C)C)CC2)cc1	-3.11% (inactive)
CC1CCCCN1C(=S)NCc1ccccc1 (centres undefined)	8.25% (active)
COC(=O)[C@H](C(C)C)N(CCc1cn(Cc2ccccc2)nn1)S(=O)(=O)c1ccc(F)cc1Br	-6.28% (inactive)
COc1cccc(-c2cnc(OC(C)(C)C)nc2OC(C)(C)C)c1	-2.58% (inactive)
